# Reference: PubChem BioAssay (EPA / NIEHS)
# Several values for one entry are separate records, joined by “and”; a condition that tells them apart may be missing. Equal entries are not always repeated. Records with an inconclusive call do not appear. Where a structure was tested more than once in an assay, its records may differ in their call. Activity calls are given as the source filed them. Rule for the calls: active = hit-call score of the fitted dose curve at least 0.9, where 1 is the maximum; inconclusive = response in the unintended direction; inactive = score below 0.9.
# What was measured:
# [1] = tested on: zebrafish Estrogen Receptor (ER2b), gene 317733; assay: ATG_zfER2b_XSP2: Attagene TRANS-FACTORIAL Multi-Species (XSP2) HepG2 Assay for zebrafish Estrogen Receptor (ER2b) (AID 2283823);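 note: fitted upward as reporter gain over DMSO so potency reflects activation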
# In short: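 In this multiplexed trans-activation format, HepG2 cells expressing exogenous NR-Gal4 fusions drive GAL4-UAS reporters. Exposure lasts 24 h, and reporter mRNA induction is read by RT-PCR with capillary electrophoresis detection.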
# [2] = ATG_M_32_XSP2: Attagene TRANS-FACTORIAL Multi-Species (XSP2) HepG2 Assay for M19 Transcription Factor (Internal Marker) (AID 2283826)
# Experimental: ATG_XSP2_multi-species_TRANS is a cell-based, multiplexed assay created by modifying the existing Attagene TRANS-FACTORIAL system to include a panel of nuclear receptors from some or all the following species: human (Homo sapiens), mouse (Mus musculus), frog (Xenopus laevis), zebrafish (Danio rerio), chicken (Gallus gallus), and turtle (Chrysemys picta). The ECOTOX-FACTORIAL format uses HepG2, a human liver cell line, with measurements taken at 24 hours after chemical dosing in a 24-well plate. Xsp2 included 3 nM 6-alpha-fluorotestosterone and 1.5 nM norgestrel to stimulate the androgen receptor.ATG_M_32_XSP2 is one of 29 assay components measured or calculated from the ATG_XSP2_multi-species_TRANS assay. It is designed to make measurements of mRNA induction, a form of inducible reporter, as detected with fluorescence intensity signals by Reverse transcription polymerase chain reaction (RT-PCR) and Capillary electrophoresis technology.This assay endpoint, ATG_M_32_XSP2, was analyzed in the positive analysis fitting direction relative to DMSO as the negative control and baseline of activity. Using a type of inducible reporter, measures of mRNA for gain-of-signal activity can be used to understand the background control at the transcription factor-level as they relate to the gene. Furthermore, this assay endpoint can be referred to as a secondary readout, because this assay has produced multiple assay endpoints where this one serves a background control function. To generalize the intended target to other relatable targets, this assay endpoint is annotated to the background measurement intended target family, where the subfamily is internal marker.
# Human liver HepG2 cells are transiently transfected with multiple reporter transcription units (MRTUs) in 6-well plates using FuGene 6 reagent (Roche; 3 ml FuGene/1 mg DNA). The MRTU constructs are regulated by a cis-regulating element (promoter). […] A major difference between the CIS and TRANS system is that in CIS activities of endogenous TFs are measured, whereas the TRANS assay evaluates changes in activities of exogenous, chimeric NR-Gal4 proteins. […] At the end of 24 hour incubation, total RNA was isolated using TriZol reagent (Invitrogen). The isolated RNA is then reverse-transcribed using oligo(dT) primer and Mo-MLV reverse transcriptase (Invitrogen) with DNAse I (Ambion) treatment for 30 min. The one-tenth of the produced cDNA was amplified by PCR using Taq DNA polymerase (Invitrogen) and two reporter sequence-specific primers. The PCR products were fluorescently labeled by primer extension with 6-arboxyfluorescein (6-FAM) 5'-labeled reporter sequence-specific primer (2 min at 95 C, 20 s at 68 C and 10 min at 72 C) and these products were digested with 5U of HpaI (New England Biolabs) for 2h at 37 C. The fragments were purified using Qiaquick PCR columns (Qiagen), analyzed on an ABI 3130xL genetic analyzer (Applied Biosystems) with peak positions identified by using a set of X-rhodamine (ROX)-labeled MapMarker1000 molecular weight standards (BioVentures). The raw capillary electrophoresis data was processed using Attagraph software (Attagene).
# [3] = tested on: frog Estrogen Receptor (ER2), gene 100174814; assay: ATG_frER2_XSP2: Attagene TRANS-FACTORIAL Multi-Species (XSP2) HepG2 Assay for frog Estrogen Receptor (ER2) (AID 2283828)
# In short: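 Cells were transfected with reporter constructs under GAL4-UAS control, dosed with chemicals for 24 h, then lysed for RNA; the frog ER2-driven reporter mRNA was quantified by capillary electrophoresis of labeled PCR fragments, with activity fitted upward from DMSO.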
# [4] = biological target: Peroxisome proliferator-activated receptor gamma (Homo sapiens) (UniProt P37231); assay: ATG_hPPARg_XSP2: Attagene TRANS-FACTORIAL Multi-Species (XSP2) HepG2 Assay for human Peroxisome Proliferator-activated Receptor gamma (PPARg) (AID 2283829);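 note: actives raise reporter mRNA above DMSO so AC50 reflects PPARg activation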
# In short: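 Multiplexed transactivation in transfected HepG2 liver cells. Gal4-chimeric receptor activity reported as induced reporter transcript after 24 h.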
# [5] = biological target: mouse Peroxisome Proliferator-activated Receptor gamma (PPARg), Pparg (gene 19016) (UniProt P37238); assay: ATG_mPPARg_XSP2: Attagene TRANS-FACTORIAL Multi-Species (XSP2) HepG2 Assay for mouse Peroxisome Proliferator-activated Receptor gamma (PPARg) (AID 2283830);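 note: hits are gains in reporter mRNA above DMSO so AC50 marks activation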
# In short: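 Multiplexed TRANS reporter readout: after 24 h chemical exposure of transfected HepG2 cells (with 3 nM 6-alpha-fluorotestosterone, 1.5 nM norgestrel present), RNA reverse-transcribed, amplified, 6-FAM-labelled and resolved by capillary electrophoresis; mouse PPARg-Gal4 induction scored against DMSO.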
# [6] = biological target: Nuclear receptor subfamily 1 group I member 2 (Mus musculus) (UniProt O54915); assay: ATG_mPXR_XSP2: Attagene TRANS-FACTORIAL Multi-Species (XSP1) HepG2 Assay for mouse Pregnane X Receptor (PXR) (AID 2283831)
# In short: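 Human liver HepG2 cells expressing exogenous receptor-GAL4 chimeras were exposed to test chemicals for 24 h. Induction of reporter mRNA was scored as gain of fluorescence signal over DMSO controls.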
# [7] = tested on: frog Estrogen Receptor (ER), gene 398734; assay: ATG_frER1_XSP2: Attagene TRANS-FACTORIAL Multi-Species (XSP2) HepG2 Assay for frog Estrogen Receptor (ER) (AID 2283821);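 note: hits raise reporter mRNA above DMSO baseline so potency means agonist or activator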
# In short: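 Reporter mRNA induction, detected as fluorescence after RT-PCR and capillary electrophoresis, is the endpoint; activity is fitted upward against DMSO. Cells are human liver HepG2 carrying transfected NR-Gal4 chimeras with GAL4-UAS-driven reporters, harvested 24 h post-dosing.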
# [8] = tested on: zebrafish Androgen Receptor (AR), gene 100005148; assay: ATG_zfAR_XSP2: Attagene TRANS-FACTORIAL Multi-Species (XSP2) HepG2 Assay for zebrafish Androgen Receptor (AR) (AID 2283825);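 note: hits raise reporter mRNA above DMSO so AC50 reflects agonist-type gain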
# In short: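 After 24 h compound exposure in medium with 3 nM 6-alpha-fluorotestosterone plus 1.5 nM norgestrel, HepG2 cells carrying zebrafish AR–GAL4 reporter constructs were assessed for reporter mRNA gain by RT-PCR and capillary electrophoresis.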
# [9] = ATG_M_19_XSP2: Attagene TRANS-FACTORIAL Multi-Species (XSP2) HepG2 Assay for M32 Transcription Factor (Internal Marker) (AID 2283822)
# In short: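 Internal background marker in a multi-species nuclear receptor TRANS panel: transfected HepG2 cells exposed 24 h, with 3 nM 6-alpha-fluorotestosterone and 1.5 nM norgestrel present. Readout is RT-PCR of reporter transcripts resolved by capillary electrophoresis, gain-of-signal versus DMSO.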
# [10] = biological target: Estrogen receptor (Homo sapiens) (UniProt P03372); assay: ATG_hERa_XSP2: Attagene TRANS-FACTORIAL Multi-Species (XSP2) HepG2 Assay for human Estrogen Receptor (ERa) (AID 2283827)
# In short: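 Trans-activation of exogenous human ERa-Gal4 chimera read in HepG2 as reporter transcript after 24 h exposure; medium included 3 nM 6-alpha-fluorotestosterone and 1.5 nM norgestrel. Quantified by RT-PCR with capillary electrophoresis, positive-direction fitting against DMSO.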
# Chain of mouse Peroxisome Proliferator-activated Receptor gamma (PPARg), Pparg (gene 19016) (P37238 whole entry, looked up, the tested form may be a part): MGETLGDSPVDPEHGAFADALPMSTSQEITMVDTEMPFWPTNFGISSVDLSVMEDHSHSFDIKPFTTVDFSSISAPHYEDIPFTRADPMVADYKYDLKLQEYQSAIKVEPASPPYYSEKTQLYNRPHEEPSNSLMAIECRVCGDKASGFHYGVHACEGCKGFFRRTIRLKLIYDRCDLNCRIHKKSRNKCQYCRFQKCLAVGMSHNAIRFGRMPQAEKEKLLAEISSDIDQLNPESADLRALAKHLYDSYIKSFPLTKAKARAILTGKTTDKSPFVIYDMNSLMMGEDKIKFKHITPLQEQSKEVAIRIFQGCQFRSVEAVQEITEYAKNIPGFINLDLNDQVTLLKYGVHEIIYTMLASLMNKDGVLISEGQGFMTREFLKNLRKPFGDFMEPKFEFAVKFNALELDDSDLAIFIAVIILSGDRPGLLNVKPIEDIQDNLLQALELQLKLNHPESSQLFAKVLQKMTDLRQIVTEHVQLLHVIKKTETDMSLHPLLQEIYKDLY
# Chain of Peroxisome proliferator-activated receptor gamma (Homo sapiens) (P37231 whole entry, looked up, the tested form may be a part): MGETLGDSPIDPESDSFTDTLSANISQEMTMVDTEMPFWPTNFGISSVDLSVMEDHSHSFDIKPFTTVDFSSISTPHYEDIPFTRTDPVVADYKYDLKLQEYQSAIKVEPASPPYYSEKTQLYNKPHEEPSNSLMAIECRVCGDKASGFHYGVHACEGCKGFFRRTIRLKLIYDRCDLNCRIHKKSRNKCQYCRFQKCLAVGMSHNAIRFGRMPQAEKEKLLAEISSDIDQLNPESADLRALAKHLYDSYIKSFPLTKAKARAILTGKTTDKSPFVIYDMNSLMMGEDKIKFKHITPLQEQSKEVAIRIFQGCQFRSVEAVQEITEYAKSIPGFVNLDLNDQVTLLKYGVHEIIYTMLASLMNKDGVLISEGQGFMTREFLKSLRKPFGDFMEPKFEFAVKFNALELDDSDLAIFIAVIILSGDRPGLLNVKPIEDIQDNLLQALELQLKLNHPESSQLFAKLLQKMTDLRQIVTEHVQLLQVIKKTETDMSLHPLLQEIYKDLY
# Chain of Nuclear receptor subfamily 1 group I member 2 (Mus musculus) (O54915 whole entry, looked up, the tested form may be a part): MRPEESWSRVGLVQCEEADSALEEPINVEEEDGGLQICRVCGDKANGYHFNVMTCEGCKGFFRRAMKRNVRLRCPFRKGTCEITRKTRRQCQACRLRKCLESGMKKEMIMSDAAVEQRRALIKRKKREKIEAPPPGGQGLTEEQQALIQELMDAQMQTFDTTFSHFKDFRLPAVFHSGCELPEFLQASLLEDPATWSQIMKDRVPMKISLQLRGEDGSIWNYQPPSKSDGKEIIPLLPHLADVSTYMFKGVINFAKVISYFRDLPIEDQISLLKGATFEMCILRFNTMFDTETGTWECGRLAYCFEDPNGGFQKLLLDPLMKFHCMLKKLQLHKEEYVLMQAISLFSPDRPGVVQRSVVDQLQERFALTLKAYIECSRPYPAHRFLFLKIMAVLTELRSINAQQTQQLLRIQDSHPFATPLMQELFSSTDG
# Chain of Estrogen receptor (Homo sapiens) (P03372 whole entry, looked up, the tested form may be a part): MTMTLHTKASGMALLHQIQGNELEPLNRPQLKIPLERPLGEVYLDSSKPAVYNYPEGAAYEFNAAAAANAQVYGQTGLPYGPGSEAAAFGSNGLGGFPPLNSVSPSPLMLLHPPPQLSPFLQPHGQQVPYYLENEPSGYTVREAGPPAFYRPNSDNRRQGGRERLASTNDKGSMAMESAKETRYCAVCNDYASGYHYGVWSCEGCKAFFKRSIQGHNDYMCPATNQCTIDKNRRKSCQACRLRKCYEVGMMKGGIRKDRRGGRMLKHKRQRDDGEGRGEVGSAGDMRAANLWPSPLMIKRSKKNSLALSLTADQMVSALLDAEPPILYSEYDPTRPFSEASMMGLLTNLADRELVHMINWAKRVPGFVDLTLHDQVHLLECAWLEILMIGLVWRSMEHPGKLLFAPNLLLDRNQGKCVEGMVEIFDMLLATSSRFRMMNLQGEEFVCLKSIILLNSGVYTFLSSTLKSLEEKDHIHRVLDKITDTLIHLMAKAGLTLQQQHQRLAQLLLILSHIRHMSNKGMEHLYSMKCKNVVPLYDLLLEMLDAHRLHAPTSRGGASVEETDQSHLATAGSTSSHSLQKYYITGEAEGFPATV
smiles,measurement,setting,value
CCc1cccc(C)c1N(C(=O)CCl)C(C)COC (configuration not stated),outcome,[1],inactive
same,outcome,[2],inactive
same,outcome,[3],inactive
same,AC50,[4],55.8 µM (active)
same,AC50,[5],27.3 µM (active)
same,AC50,[6],3.96 µM (active)
CCC(CC)Nc1c([N+](=O)[O-])cc(C)c(C)c1[N+](=O)[O-],AC50,[7],3.96 µM (active) and 5.7 µM (active)
same,AC50,[1],18.1 µM (active) and 7.12 µM (active)
same,outcome,[2],inactive
same,AC50,[3],8.22 µM (active) and 4.99 µM (active)
same,outcome,[4],inactive
same,outcome,[5],inactive
same,AC50,[6],266 nM (active) and 269 nM (active)
CCCOCC(=Nc1ccc(Cl)cc1C(F)(F)F)n1ccnc1,outcome,[7],inactive
same,AC50,[1],39.8 µM (active)
same,outcome,[2],inactive
same,outcome,[3],inactive
same,AC50,[4],0.909 µM (active)
same,AC50,[5],1.28 µM (active)
same,AC50,[6],9.9 µM (active)
C#CC(C)(C)NC(=O)c1cc(Cl)cc(Cl)c1,AC50,[7],27.6 µM (active)
same,outcome,[1],inactive
same,outcome,[2],inactive
same,outcome,[3],inactive
same,AC50,[6],26.8 µM (active)
CCOP(=O)(NC(C)C)Oc1ccc(SC)c(C)c1 (configuration not stated),AC50,[7],148 µM (active) and 8.45 µM (active)
same,AC50,[1],65.5 µM (active) and 43.8 µM (active)
same,outcome,[2],inactive
same,AC50,[3],100 µM (active) and 69 µM (active)
same,AC50,[4],43.6 µM (active) and 36.6 µM (active)
same,AC50,[5],31.6 µM (active) and 38.4 µM (active)
same,AC50,[6],4.34 µM (active) and 4.75 µM (active)
COc1ccc(C(=CC(=O)N2CCOCC2)c2ccc(Cl)cc2)cc1OC,outcome,[7],inactive
same,AC50,[1],100 µM (active) and 54.2 µM (active)
same,outcome,[8],inactive
same,AC50,[3],52.4 µM (active)
same,outcome,[3],inactive
same,AC50,[4],19.8 µM (active)
same,outcome,[4],inactive
same,AC50,[5],29.3 µM (active)
same,outcome,[5],inactive
same,AC50,[6],4.65 µM (active) and 4.32 µM (active)
Nc1c(Cl)cc([N+](=O)[O-])cc1Cl,outcome,[7],inactive
same,outcome,[9],inactive
same,AC50,[1],25.3 µM (active) and 49.6 µM (active)
same,outcome,[2],inactive
same,AC50,[10],10.9 µM (active) and 17.4 µM (active)
same,outcome,[3],inactive
same,AC50,[4],25.7 µM (active) and 34.9 µM (active)
same,AC50,[5],11.9 µM (active) and 41.8 µM (active)
same,AC50,[6],10.8 µM (active) and 9.9 µM (active)
CCC(=O)Nc1ccc(Cl)c(Cl)c1,AC50,[7],38 µM (active)
same,outcome,[7],inactive
same,AC50,[1],170 µM (active)
same,outcome,[1],inactive
same,outcome,[3],inactive
same,AC50,[4],27.2 µM (active)
same,AC50,[5],39.7 µM (active)
same,outcome,[5],inactive
same,AC50,[6],27.6 µM (active) and 24.3 µM (active)
C#CCC1=C(C)C(OC(=O)C2C(C=C(C)C)C2(C)C)CC1=O (configuration not stated),outcome,[7],inactive
same,outcome,[1],inactive
same,outcome,[3],inactive
same,AC50,[4],22.6 µM (active)
same,AC50,[5],30.2 µM (active)
same,AC50,[6],0.712 µM (active)
CCOP(=S)(OCC)Oc1ccc2c(C)c(Cl)c(=O)oc2c1,outcome,[7],inactive
same,AC50,[1],100 µM (active)
same,outcome,[2],inactive
same,AC50,[4],27 µM (active)
same,AC50,[5],5.43 µM (active)
same,AC50,[6],0.00908 µM (active)
